Data on 22 molecules can be found in paper PMC5540273 (PLoS ONE, 2017).

Some test systems named below: CSNK1G1; CSNK1G2; CSNK1G3; CSNK2A1; CSNK2A2; DAPK1; DAPK2; DAPK3.
Common to all, as to settings: concentration: 1 μM, replicates: in singlicate; n = 1
The subject of the next experiment is T1, CTK.
T1 construct: gene MATK

Another experiment has as its system T2, DCAMKL1.
T2 construct: gene DCLK1
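Note: KINOMEscan kinase panel screen.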

For `CS(=O)(=O)c1cccc(CNc2nc(Nc3ccc4c(c3)CCC(=O)N4)ncc2C(F)(F)F)c1`, the “%Inh” value in the experiment on CSNK1G1 is 0%; in the experiment on CSNK1G2 it was 4%; in the experiment on CSNK1G3 it was 0%; with CSNK2A1, 17%; in the experiment on CSNK2A2, 51%; in the experiment with CTK it was 0%. Besides, the “%Inh” value in the experiment on DAPK1 is listed as 0%; in the experiment with DAPK2, 0%; in the experiment with DAPK3 it was 11%; with DCAMKL1, 36%.
Take `NCCC(NC(=O)c1cc(Br)c(-c2ccnc3[nH]ccc23)s1)c1ccccc1.O=C(O)C(F)(F)F.O=C(O)C(F)(F)F` (stereo not shown) [GSK1307810]: the “%Inh” value was 83% with CSNK1G1; 99% in the experiment with CSNK1G2; 99.2% in the experiment on CSNK1G3; 98.9% in the experiment with CSNK2A1; 94.7% with CSNK2A2; 0% in the experiment on CTK. For the same molecule, the “%Inh” value in the experiment on DAPK1 was found to be 6%; in the experiment with DAPK2, 28%; in the experiment on DAPK3, 29%; with DCAMKL1 it was 25%.
Take `COC(=O)Nc1nc2ccc(Oc3ccc(CC(=O)Nc4cc(C(F)(F)F)ccc4F)cc3)cc2[nH]1` [GW680903]: the “%Inh” value in the experiment with CSNK1G1 came to 0%; in the experiment on CSNK1G2, 0%; with CSNK1G3, 14%; with CSNK2A1, 0%; in the experiment with CSNK2A2, 0%; with CTK it was 0%. Moreover, the “%Inh” value in the experiment with DAPK1 worked out at 0%; in the experiment with DAPK2, 0%; with DAPK3, 0%; with DCAMKL1, 11%.
In the case of `Cc1ccc(NC(=O)c2cccc(N3CCCCC3)c2)cc1-c1ccc(C(=O)NCC2CC2)cc1` [GSK1917008], the “%Inh” value stood at 8% in the experiment with CSNK1G1; 0% with CSNK1G2; 24% in the experiment on CSNK1G3; 29% in the experiment on CSNK2A1; 10% in the experiment with CSNK2A2; 17% in the experiment on CTK. In addition, the “%Inh” value in the experiment on DAPK1 is given as 0%; in the experiment with DAPK2, 0%; in the experiment on DAPK3 it was 29%; in the experiment with DCAMKL1 it was 16%.
For the molecule `CSc1ccc(NC2=C(c3ccc(Cl)cc3)C(=O)NC2=O)cc1` [SB-317658], the “%Inh” value in the experiment on CSNK1G1 is given as 0%; with CSNK1G2, 15%; with CSNK1G3 it was 0%; with CSNK2A1 it was 0%; in the experiment on CSNK2A2, 25%; in the experiment on CTK, 19%. The “%Inh” value in the experiment with DAPK1, with DAPK2, with DAPK3 and with DCAMKL1 was 0% throughout.
As for `COc1ccc(NC(=O)c2ccoc2)cc1-c1ccc(C(=O)NCC2CC2)cc1` [GW810437], the “%Inh” value is on record as 0% in the experiment on CSNK1G1; 0% with CSNK1G2; 0% in the experiment on CSNK1G3; 0% in the experiment on CSNK2A1; 0% in the experiment on CSNK2A2; 15% in the experiment on CTK. The “%Inh” value is 0% in the experiment on DAPK1, 17% with DAPK2, 13% with DAPK3 and 0% with DCAMKL1.
Turning to `COc1cccc(C2=C(Nc3cccc(O)c3)C(=O)NC2=O)c1` [SB-390771], the “%Inh” value in the experiment with CSNK1G1 is recorded as 9%; with CSNK1G2, 0%; in the experiment on CSNK1G3, 15%; with CSNK2A1, 0%; in the experiment on CSNK2A2 it was 8%; with CTK, 0%. The “%Inh” value with DAPK1 worked out at 14%; in the experiment on DAPK2 it was 0%; in the experiment on DAPK3, 16%; with DCAMKL1 it was 21%.
Regarding `O=C1NC(=O)C(c2ccccc2Cl)=C1Nc1cccc(Cl)c1` [SB-342409], the “%Inh” value stood at 14% with CSNK1G1; 0% in the experiment with CSNK1G2; 26% in the experiment on CSNK1G3; 0% with CSNK2A1; 0% with CSNK2A2; 24% with CTK. The “%Inh” value with DAPK1 stood at 0%; with DAPK2, 0%; in the experiment on DAPK3 it was 15%; with DCAMKL1, 13%.
As to `c1ccc(Oc2ccc(Nc3ccnc4cc(-c5ccc(CN6CCCCC6)o5)ccc34)cc2)nc1` [GW567143], the “%Inh” value with CSNK1G1 worked out at 0%; in the experiment with CSNK1G2 it was 6%; in the experiment on CSNK1G3, 3%; with CSNK2A1, 15%; in the experiment with CSNK2A2 it was 12%; in the experiment on CTK, 5%. Further, the “%Inh” value in the experiment on DAPK1 is listed as 0%; with DAPK2, 0%; in the experiment on DAPK3, 0%; with DCAMKL1, 4%.
In the case of `Cc1cccc(Nc2nc(NCCN)ncc2C(N)=O)c1` [GSK1292139], the “%Inh” value with CSNK1G1 turned out to be 6%; with CSNK1G2 it was 0%; in the experiment on CSNK1G3, 26%; in the experiment with CSNK2A1, 34%; with CSNK2A2, 29%; in the experiment on CTK, 0%. The “%Inh” value in the experiment on DAPK1 was determined as 52%; with DAPK2, 25%; in the experiment on DAPK3, 38%; in the experiment with DCAMKL1, 16%.
Consider `Cc1ccc(NC(=O)c2ccc(Cl)c(Cl)c2)cc1-c1ccc(C(=O)Nc2ccncc2)cc1` [GSK1398460], for which the “%Inh” value turned out to be 12% in the experiment on CSNK1G1; 16% in the experiment with CSNK1G2; 36% in the experiment with CSNK1G3; 0% in the experiment on CSNK2A1; 2% with CSNK2A2; 0% in the experiment on CTK. Besides, the “%Inh” value with DAPK1 was determined as 11%; in the experiment with DAPK2, 0%; in the experiment with DAPK3 it was 18%; with DCAMKL1 it was 22%.
Take `O=C(Nc1n[nH]c2nc(-c3cccc(O)c3)ccc12)C1CC1` [SB-711805]: the “%Inh” value in the experiment with CSNK1G1 turned out to be 6%; with CSNK1G2 it was 0%; with CSNK1G3, 25%; with CSNK2A1, 52%; in the experiment on CSNK2A2 it was 82%; in the experiment on CTK, 0%. The “%Inh” value amounted to 17% with DAPK1, 0% in the experiment on DAPK2, 23% in the experiment with DAPK3 and 17% with DCAMKL1.
Take `CC(C)c1nc(-c2cccc(NS(=O)(=O)c3c(F)cccc3F)c2)c(-c2ccnc(Nc3ccc(N4CCOCC4)nc3)n2)s1.Cl` [GSK1723980]: the “%Inh” value in the experiment on CSNK1G1 stood at 2%; in the experiment on CSNK1G2, 0%; with CSNK1G3, 0%; with CSNK2A1 it was 2%; in the experiment on CSNK2A2, 0%; in the experiment with CTK it was 37%. Also, the “%Inh” value in the experiment on DAPK1 is given as 3%; in the experiment with DAPK2, 0%; in the experiment with DAPK3, 0%; in the experiment with DCAMKL1, 11%.
In the case of `Cl.Cl.NC(CNC(=O)c1cc(Br)c(-c2ccnc3[nH]ccc23)s1)c1ccccc1` (stereo not shown) [GSK1322949], the “%Inh” value in the experiment with CSNK1G1 came out at 30%; in the experiment with CSNK1G2 it was 59%; in the experiment on CSNK1G3, 60%; in the experiment on CSNK2A1, 90%; in the experiment with CSNK2A2, 84%; in the experiment with CTK it was 0%. For the same molecule, the “%Inh” value in the experiment with DAPK1 is on record as 41%; in the experiment on DAPK2 it was 31%; with DAPK3, 54%; with DCAMKL1 it was 37%.
For the molecule `Fc1cc(Cl)ccc1Nc1ccnc2cc(-c3ccc(CN4CCSCC4)o3)ccc12` [GW560106], the “%Inh” value was 0% with CSNK1G1; 0% in the experiment on CSNK1G2; 14% with CSNK1G3; 0% with CSNK2A1; 100% with CSNK2A2; 0% with CTK. In addition, the “%Inh” value in the experiment on DAPK1 was determined as 0%; in the experiment on DAPK2 it was 0%; with DAPK3 it was 11%; with DCAMKL1 it was 7%.
For the molecule `COc1cccc(NC(=O)NCCNc2ccnc(Nc3ccc(F)cc3)n2)c1` [GSK1379879], the “%Inh” value in the experiment on CSNK1G1 is on record as 0%; in the experiment on CSNK1G2, 0%; with CSNK1G3, 23%; in the experiment on CSNK2A1, 0%; in the experiment on CSNK2A2, 7%; in the experiment on CTK, 0%. The “%Inh” value in the experiment on DAPK1 is 0%; in the experiment on DAPK2, 0%; in the experiment on DAPK3, 17%; with DCAMKL1, 9%.
Turning to `CNc1nccc(-c2ccc3c(N)n[nH]c3c2)n1` [GSK2206003], the “%Inh” value in the experiment with CSNK1G1 turned out to be 14%; in the experiment with CSNK1G2, 0%; with CSNK1G3, 33%; in the experiment on CSNK2A1 it was 43%; in the experiment with CSNK2A2, 62%; with CTK, 0%. The “%Inh” value is reported as 29% with DAPK1, 31% in the experiment with DAPK2, 39% in the experiment on DAPK3 and 0% in the experiment on DCAMKL1.
Turning to `O=C(Nc1n[nH]c2nc(-c3ccccc3O)ccc12)C1CC1` [SB-711880], the “%Inh” value with CSNK1G1 worked out at 0%; with CSNK1G2 it was 0%; in the experiment with CSNK1G3, 28%; in the experiment with CSNK2A1 it was 49%; in the experiment on CSNK2A2, 84%; in the experiment with CTK, 36%. Also, the “%Inh” value in the experiment on DAPK1 turned out to be 12%; in the experiment with DAPK2 it was 0%; with DAPK3, 21%; with DCAMKL1, 22%.
As to `COC(=O)Nc1nc2cc(Oc3ccc(NC(=O)Nc4cccc(SC)c4)cc3)ccc2[nH]1.Cl` [GW697999], the “%Inh” value was determined as 6% in the experiment with CSNK1G1; 0% with CSNK1G2; 1% with CSNK1G3; 0% in the experiment on CSNK2A1; 0% in the experiment with CSNK2A2; 0% with CTK. For the same molecule, the “%Inh” value was 0% with DAPK1, 43% in the experiment with DAPK2, 1% in the experiment with DAPK3 and 21% in the experiment with DCAMKL1.
Turning to `O=C(O)C(F)(F)F.O=c1[nH]ccc2nc(N[C@@H]3CCNC3)nc(Nc3cc(Cl)cc(Cl)c3)c12` [GSK2188764], the “%Inh” value turned out to be 77% with CSNK1G1; 94.2% with CSNK1G2; 95.1% with CSNK1G3; 98.9% in the experiment with CSNK2A1; 100% with CSNK2A2; 0% in the experiment with CTK. Moreover, the “%Inh” value is reported as 97.3% in the experiment with DAPK1, 97.4% with DAPK2, 100% in the experiment on DAPK3 and 86% in the experiment with DCAMKL1.
With `Nc1ncc(-c2ccc3nccc(-c4ccncc4)c3c2)cc1S(=O)(=O)N1CCCCC1` [GSK1693850], the “%Inh” value amounted to 0% in the experiment with CSNK1G1; 18% in the experiment with CSNK1G2; 33% in the experiment with CSNK1G3; 2% with CSNK2A1; 0% with CSNK2A2; 0% in the experiment on CTK. Also, the “%Inh” value in the experiment on DAPK1 is given as 11%; in the experiment with DAPK2, 26%; in the experiment on DAPK3 it was 30%; with DCAMKL1 it was 15%.
As for `Cc1nn2c(=O)cc(N3CCO[C@H](C)C3)nc2n1Cc1cccc(Cl)c1Cl` [GSK2373693], the “%Inh” value with CSNK1G1 was 10%; with CSNK1G2, 0%; with CSNK1G3, 26%; in the experiment with CSNK2A1, 50%; in the experiment with CSNK2A2, 63%; with CTK it was 0%. The “%Inh” value is on record as 37% with DAPK1, 54% with DAPK2, 94.7% in the experiment on DAPK3 and 0% in the experiment on DCAMKL1.
